Data published in PubChem BioAssay AID1434 (Sanford-Burnham Center for Chemical Genomics, 2008).
In all, about 220,000 compounds went through this assay and about 1,600 (0.73%) were called active.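 Rule for the calls: active = mean inhibition across duplicate retests at 20 µM reaching about 50% (limit read from the data); inactive = the rest, inconclusive results apart.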 Shown is part of a subset that was picked to be rich in actives.

Molecular target: Runt-related transcription factor 1 (Homo sapiens) + Core-binding factor subunit beta (Homo sapiens) (UniProt Q01196+Q13951)
Assay: inhibitors of RUNX1 Runt–CBFb-SMMHC binding, primary screen, biochemical, FRET, Cerulean-Runt, Venus-CBFb-SMMHC, uHTS (AID 1434);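 note: 0% = DMSO wells and 100% = wells with excess untagged CBFb-SMMHC; inhibitors lower the FRET ratio by blocking Runt binding to CBFb-SMMHC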
Details: Cerulean-Runt/Venus-CBFb-SMMHC FRET ratio 530/480, 1 h, at 20 µM, stronger effect = higher value

Chain of Runt-related transcription factor 1 (Homo sapiens) + Core-binding factor subunit beta (Homo sapiens) (Q01196 whole entry, looked up): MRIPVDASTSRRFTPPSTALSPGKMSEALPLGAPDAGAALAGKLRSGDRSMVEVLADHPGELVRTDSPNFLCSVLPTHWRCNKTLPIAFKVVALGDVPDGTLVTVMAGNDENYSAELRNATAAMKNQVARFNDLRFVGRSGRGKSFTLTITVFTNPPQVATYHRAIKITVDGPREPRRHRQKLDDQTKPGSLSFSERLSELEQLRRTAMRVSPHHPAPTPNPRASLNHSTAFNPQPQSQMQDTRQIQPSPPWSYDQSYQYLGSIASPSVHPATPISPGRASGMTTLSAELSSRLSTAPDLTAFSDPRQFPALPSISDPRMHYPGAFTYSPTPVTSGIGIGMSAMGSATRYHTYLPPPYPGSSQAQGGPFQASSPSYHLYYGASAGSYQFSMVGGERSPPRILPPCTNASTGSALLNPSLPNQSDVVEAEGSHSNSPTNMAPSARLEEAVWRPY
Chain of Runt-related transcription factor 1 (Homo sapiens) + Core-binding factor subunit beta (Homo sapiens) (Q13951 whole entry, looked up): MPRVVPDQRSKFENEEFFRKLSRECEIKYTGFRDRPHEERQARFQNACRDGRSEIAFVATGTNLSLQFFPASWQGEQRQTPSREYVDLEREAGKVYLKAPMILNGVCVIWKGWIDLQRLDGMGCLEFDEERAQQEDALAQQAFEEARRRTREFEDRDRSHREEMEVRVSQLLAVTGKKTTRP

Compound	inhibition	inhibition (retest duplicate average) [%]
CSc1nc(N)c(C#N)c(-c2ccccc2Cl)c1C#N	2% (inactive)	–
CCOc1ccc(C(=O)NCCCN2CCCC2=O)cc1	-3.7% (inactive)	–
CCOc1ccc2nc(NCCNS(=O)(=O)c3ccccc3)c(C#N)cc2c1	34% (inactive)	–
CCN(CC)CCC(c1cc(OC)c(OC)c(OC)c1)c1c(OC)cc(OC)c2c(-c3ccccc3)cc(=O)oc12 (centres undefined)	1.1% (inactive)	–
COc1cccc(C(=O)c2cc3ccc(O)cc3oc2=O)c1	165% (active)	194
CCOC(=O)C1CCN(CCC(=O)Nc2cccc(C)c2)CC1	0.1% (inactive)	–
Cc1cc(C)n(CC(C)NCc2c(C(=O)N3CCOCC3)nc3c(C)cccn23)n1 (centres undefined)	-0.8% (inactive)	–
CCOC(=O)CNC(=O)CSc1nnc(-c2cccc(OC)c2)n1CC	60.6% (active)	67.7
CCOC(=O)C(=CNNc1ccsc1C(=O)OC)C(=O)OCC	-1.9% (inactive)	–
Cc1cc2oc(=O)cc(CN3CCN(S(=O)(=O)c4cccs4)CC3)c2cc1C(C)C	-6.5% (inactive)	–
CCn1c(=N)c(S(=O)(=O)c2ccc(F)cc2)cc2c(=O)n3ccccc3nc21	-20.7% (inactive)	–
N#Cc1c(C(F)(F)F)cc(-c2ccc(Cl)cc2)nc1SCC(=O)O	0.8% (inactive)	–
N#CC1=C(N)OC2=C(C(=O)CCC2)C1C1CC=CCC1 (centres undefined)	4.6% (inactive)	–
C/C(=N/OC(=O)c1c(-c2c(F)cccc2Cl)noc1C)c1cnccn1	0.1% (inactive)	–
CC(Sc1nc2ccccc2c(=O)n1Cc1ccco1)C(=O)c1ccccc1 (centres undefined)	2.5% (inactive)	–
Cc1ccc(S(=O)(=O)Nc2ccc3ncccc3c2)cc1	-1.3% (inactive)	–
COC(=O)/C=C\C(=O)Nc1cccc([N+](=O)[O-])c1	56% (active)	62.5
Cc1cc(C)c2nc(-c3ccco3)cc(C(=O)O)c2c1	21.4% (inactive)	–
COc1ccc(CCNC(=O)Cn2c(=O)n(CC3CCCO3)c(=O)c3ccccc32)cc1OC (centres undefined)	-0.7% (inactive)	–
COc1ccc(C2C(C#N)=C(N)Oc3cc(N)ccc32)cc1OC (centres undefined)	102% (active)	108
O=C(Nc1cc2ccccc2oc1=O)C1CCCCC1	-0.3% (inactive)	–
Cc1ccnc(Nc2nc3ccccc3s2)n1	-5.4% (inactive)	–
Cc1cc(C)nc(SC2CCCCC2NS(=O)(=O)c2ccc(Cl)cc2)n1 (centres undefined)	2% (inactive)	–
COc1ccccc1/C=C/C1=NC(=C\N(C)C)/C(=O)O1	89.1% (active)	91.9

Compound	inhibition	inhibition (retest duplicate average) [%]
O=C(COC(=O)/C=C/c1ccc2c(c1)OCO2)NC1CCS(=O)(=O)C1 (centres undefined)	0.9% (inactive)	–
CCN1C(=O)/C(=C\N2CCN(c3ccccc3)CC2)SC1=S	-1.5% (inactive)	–
Cc1cc(Cl)ccc1NNC(=O)c1snnc1C	-2.5% (inactive)	–
N#Cc1ccc(Oc2ccc(C(F)(F)F)cc2NC(=O)c2ccc(F)cc2)cc1	-0.8% (inactive)	–
CCc1ccc(C(=O)OCC(=O)NCC(F)(F)F)cc1	-1.7% (inactive)	–
Cc1ccc(-c2nc3ccccc3[nH]c2=O)cc1	3.7% (inactive)	–
O=c1[nH]c(CN2CCN(S(=O)(=O)c3ccc4c(c3)OCCO4)CC2)nc2sc3c(c12)CCCC3	-6.3% (inactive)	–
CCOC(=O)c1cc2c(=O)n3ccccc3nc2n(CC(C)C)c1=NC(=O)c1c(-c2c(F)cccc2Cl)noc1C	81% (active)	58.3
COc1cc(CNc2ncn[nH]2)ccc1OCc1ccccc1C	-0.6% (inactive)	–
O=c1c(Cl)c(NCc2ccc(F)cc2Cl)cnn1C12CC3CC(CC(C3)C1)C2	3.5% (inactive)	–
Cc1cc(=O)[nH]c(N/N=C/c2c(C)nn(-c3ccccc3Cl)c2Cl)n1	-3% (inactive)	–
Oc1ccc(Br)cc1C=Nc1ccc2[nH]ncc2c1	75.6% (active)	86.7
O=C(Oc1cccnc1)c1cc2ccccc2oc1=O	-10.2% (inactive)	–
Cc1cc(C)c2nc(N3CCCC3)c(C#N)cc2c1	65% (active)	86.1
CN1CCNC(=O)C1CC(=O)N1CC=C(c2ccc(F)cc2)CC1 (centres undefined)	-7.4% (inactive)	–
Cc1c(CCC(=O)O)c(=O)oc2cc3occ(-c4ccccc4)c3cc12	-3.4% (inactive)	–
O=C(CSc1nc(O)c(Cc2ccccc2)c(=O)[nH]1)Nc1nc2c(s1)CCCC2	2.5% (inactive)	–
O=c1oc2cc(O)ccc2cc1-c1ccc(F)cc1	61.6% (active)	71.5
CCCC(=O)N1c2ccccc2NC2=C(C(=O)CCC2)C1c1ccc(F)cc1 (centres undefined)	-4.3% (inactive)	–
CC(C)N(C)C(=O)CCc1nnc(CCc2c[nH]c3ccccc23)o1	-1.1% (inactive)	–
Cc1cc(C)n(C(=O)CCNC(=O)c2ccccc2Cl)n1	8.8% (inactive)	–
O=[N+]([O-])c1ccc(N2CCNCC2)cc1NCc1cccnc1	-3.2% (inactive)	–
O=C(Oc1c(-c2ccco2)oc2ccccc2c1=O)c1cccnc1	92.5% (active)	70.6
C=CCn1c(COc2ccccc2)nnc1SCC(=O)NCC(=O)OCC	0.8% (inactive)	–

Compound	inhibition	inhibition (retest duplicate average) [%]
NS(=O)(=O)c1ccc(NC2=CC(c3ccc(F)cc3)N(c3ccc(S(N)(=O)=O)cc3)C2=O)cc1 (centres undefined)	-4.3% (inactive)	–
C=CCCN(Cc1ccccc1)S(=O)(=O)c1ccccc1Br	-2.3% (inactive)	–
Cn1c(CO)cnc1SCc1ccccc1	3.5% (inactive)	–
COc1ccc(CCNC(=O)CCn2c(=O)c3ccccc3n(CC(=O)NCC3CCCO3)c2=O)cc1OC (centres undefined)	-0.3% (inactive)	–
Cc1onc(-c2c(Cl)cccc2Cl)c1C(=O)NNC(=O)c1c(-c2c(Cl)cccc2Cl)noc1C	-0.1% (inactive)	–
CC(C)(C)c1ccc(/C=C2\Oc3c(ccc(O)c3CN3CCN(CCO)CC3)C2=O)cc1	90.1% (active)	70.6
COc1ccc(NC(=O)C(Br)C(C)C)cc1 (centres undefined)	2.9% (inactive)	–
COc1ccc(Cl)cc1S(=O)(=O)N1CCC(O)(c2ccc(Cl)cc2)CC1	-1.4% (inactive)	–
N#Cc1c(C(F)(F)F)cc(-c2cccs2)nc1N1CCCCC1	82.5% (active)	79.2
CCc1ccc(C2C(C#N)=C(N)N(N(C)C)C3=C2C(=O)CCC3)s1 (centres undefined)	-11.9% (inactive)	–
CCN1CC=C2C(C#N)=C(N)C(C#N)(C#N)[C@H](c3ccoc3)[C@H]2C1	-20.7% (inactive)	–
c1ccc(-n2nnnc2-c2cccnc2)cc1	-4.7% (inactive)	–
COc1ccc(-n2cnc3cc(C(=O)NC4CCCC4)ccc32)cc1	0.8% (inactive)	–
O=c1c2ccccc2c(-c2ccccc2)nn1Cc1ccccc1	1.4% (inactive)	–
N#CC1=C(N)Oc2cc(O)ccc2C1C1CCCCC1 (centres undefined)	120% (active)	132
Cc1cc(C)cc(NC(=O)NC2CCN(CC(=O)Nc3cccc(Cl)c3C)CC2)c1	0.9% (inactive)	–
CCS(=O)(=O)c1ccc(O)c(NC(=O)COc2ccc(Cl)cc2)c1	0.3% (inactive)	–
CC(C)(C)C(=O)Nc1c(Br)c(C2CC2)nn1-c1ccccc1	2.4% (inactive)	–
CCCc1cc(=O)oc2c(C)c(O)c(CN3CCCCC3)cc12	70.4% (active)	121
O=[N+]([O-])c1cccc(-c2nnc3c4ccccc4c4ccccc4n23)c1	2.3% (inactive)	–
CCCCc1ccc(NC(=S)N2CCCC(CO)C2)cc1 (centres undefined)	-1.7% (inactive)	–
Cc1cc(C)c(C#N)c(N2CCC(C(N)=O)CC2)n1	3% (inactive)	–
O=C(CN1CCc2ccccc21)NC(c1ccccc1)c1ccccc1	-0.8% (inactive)	–
CCC(C)OC(=O)C(C)Oc1ccc(-c2ccccc2)cc1 (centres undefined)	-4.2% (inactive)	–

Compound	inhibition	inhibition (retest duplicate average) [%]
CCOC(=O)c1oc2c(CN3CCN(CCO)CC3)c(O)c(CC)cc2c(=O)c1-c1nc2ccccc2s1	47.8% (inactive)	–
COCCCn1c(-c2cccs2)nc2nc3ccccc3nc21	87.7% (active)	99.9
CC(C)(C)c1ccc(C(=O)NCC(=O)OCN2C(=O)c3ccccc3C2=O)cc1	4.7% (inactive)	–
O=C(CSc1nc2ccccc2o1)N/N=C/c1ccccc1C(=O)O	0.7% (inactive)	–
CC(=O)Nc1cccc([N+](=O)[O-])c1	0.2% (inactive)	–
Nc1c(C(=O)c2cccs2)sc2nsc(SCCN3CCCCC3)c12	-179% (inactive)	–
CC(C)(C)c1ccc(C(=O)NCCn2c(N)c(C#N)c3nc4ccccc4nc32)cc1	114% (active)	128
O=C1c2ccccc2S(=O)(=O)N1CC(O)Cn1c2ccccc2c2ccccc21 (centres undefined)	4.1% (inactive)	–
COc1ccc(S(=O)(=O)Nc2ccc3oc(C)c(C(C)=O)c3c2)cc1	-0.7% (inactive)	–
C=CCSc1nc(N)cc(=O)[nH]1	0.7% (inactive)	–
CCCN1CC=C2C(C#N)=C(N)C(C#N)(C#N)C(c3cc(OC)ccc3OC)C2C1 (centres undefined)	88.4% (active)	77.5
Cc1ccnc(-n2sc3ccccc3c2=O)n1	54.6% (active)	58.2
Cc1ccc(S(=O)(=O)c2c(N)n(C)c3nc4ccccc4nc23)cc1	22% (inactive)	–
O=C(CNC(=O)c1ccc(-c2ccccc2)cc1)OCc1ccc(Cl)cc1	-1.6% (inactive)	–
CN(C)c1ccnc2sc(C(=O)c3ccccc3)c(N)c12	39.2% (inactive)	–
CCCNC(=O)c1c(N)n(-c2ccc(S(N)(=O)=O)cc2)c2nc3ccccc3nc12	80.5% (active)	104
CCN(CC)C(=O)c1sc2nc(-c3ccccc3)ccc2c1N	15.5% (inactive)	–
CCOC(=O)NNc1cc(C(F)(F)F)ccn1	-0.5% (inactive)	–
COC(=O)Cc1c(C)c2ccc(OCC(=O)NCc3ccc4c(c3)OCO4)cc2oc1=O	-5.4% (inactive)	–
CC(=O)N1CCN(S(=O)(=O)c2cccc(C(=O)NC3CCC(C)CC3)c2)CC1 (centres undefined)	4.4% (inactive)	–
COc1cccc(/C=C/c2ccc3ccccc3n2)c1OC(C)=O	-3.2% (inactive)	–
COCCCNC(=S)NCCNc1nc2cc(C)c(C)cc2cc1C#N	88.8% (active)	125
